Assay results: the antibiotic and cytotoxicity screens of Wong et al. (2023)
In all, about 39,000 compounds went through this assay and about 3,300 (8.5%) were called active. For the sample, actives were picked, then their nearest neighbours and some compounds at random.

Tested on: HepG2
Test: cytotoxicity call (relative viability < 0.9)
Conditions: 10 µM

Q: For `COc1ccc(S(=O)(=O)Nc2cccc3c2O[C@H](CN(C)C(=O)Nc2cccc4ccccc24)[C@@H](C)CN([C@@H](C)CO)C3=O)cc1`, which cytotoxicity call is on record?
A: inactive

Q: Which cytotoxicity call does the source give for `C[C@@H]1CN([C@@H](C)CO)C(=O)Cc2cc(NS(=O)(=O)c3ccccc3)ccc2O[C@@H]1CN(C)Cc1ccc(-c2ccccc2)cc1` here?
A: active

Q: With `Cc1c(C)c2c(c(C)c1OC(=O)CCC(=O)O)CC[C@@](C)(CCC[C@H](C)CCC[C@H](C)CCCC(C)C)O2` as the compound, how does the cytotoxicity call read?
A: inactive

Q: With `C[C@@H]1CN([C@@H](C)CO)C(=O)c2cc(NC(=O)NC3CCCCC3)ccc2O[C@@H](C)CCCCO[C@H]1CN(C)C(=O)Nc1ccc2c(c1)OCO2` as the compound, how does the cytotoxicity call read?
A: active

Q: For `C[C@@H]1CN([C@H](C)CO)C(=O)c2cc(NC(=O)Nc3ccc(C(F)(F)F)cc3)ccc2O[C@H]1CN(C)S(=O)(=O)c1ccc(Cl)cc1`, which cytotoxicity call is on record?
A: active

Q: Which cytotoxicity call does the source give for `O=C(C[C@@H]1C[C@@H]2c3cc(NC(=O)Nc4ccc(C(F)(F)F)cc4)ccc3O[C@@H]2[C@H](CO)O1)NC1CCCCC1` here?
A: active

Q: `C[C@@H]1CN([C@@H](C)CO)C(=O)c2cc(NS(C)(=O)=O)ccc2O[C@H]1CN(C)C(=O)Nc1ccc(C(F)(F)F)cc1` was tested. Which cytotoxicity call did it give?
A: inactive

Q: `C[C@@H]1CN([C@H](C)CO)C(=O)Cc2cc(NC(=O)Nc3ccc4c(c3)OCO4)ccc2O[C@@H]1CN(C)Cc1ccc(Oc2ccccc2)cc1` was tested. Which cytotoxicity call did it give?
A: active

Q: `COc1ccc(S(=O)(=O)Nc2cccc3c2O[C@@H](CN(C)Cc2ccc(-c4ccccc4)cc2)[C@H](C)CN([C@H](C)CO)C3=O)cc1` was tested. Which cytotoxicity call did it give?
A: inactive

Q: `C[C@@H]1CCCCO[C@H](CN(C)Cc2ccc3c(c2)OCO3)[C@H](C)CN([C@@H](C)CO)C(=O)c2cc(NC(=O)Nc3ccc(F)cc3)ccc2O1` was tested. Which cytotoxicity call did it give?
A: active

Q: How did the cytotoxicity call turn out when `CO[C@H]1CN(C)C(=O)c2cc(NS(=O)(=O)c3cn(C)cn3)ccc2OC[C@@H](C)N(CCC(F)(F)F)C[C@@H]1C` was run?
A: inactive

Q: With `COc1ccc(S(=O)(=O)N(C)C[C@@H]2OCCCC[C@@H](C)Oc3ccc(NC(=O)C4CCCCC4)cc3C(=O)N([C@@H](C)CO)C[C@@H]2C)cc1` as the compound, how does the cytotoxicity call read?
A: inactive

Q: For `COc1ccc(CN(C)C[C@@H]2OCCCC[C@@H](C)Oc3ccc(NC(=O)NC4CCCCC4)cc3C(=O)N([C@H](C)CO)C[C@H]2C)cc1`, which cytotoxicity call is on record?
A: inactive

Q: Which cytotoxicity call does the source give for `CC1=CC[C@H](C(C)(C)O)CC1` here?
A: inactive

Q: For `C[C@@H]1CN([C@H](C)CO)C(=O)c2c(c3ccccc3n2C)-c2ccccc2CO[C@@H]1CN(C)C(=O)NC1CCCCC1`, which cytotoxicity call is on record?
A: inactive

Q: How did the cytotoxicity call turn out when `CN(C)C(=O)N[C@H]1CN(S(C)(=O)=O)[C@H]2CCCO[C@@H]12` was run?
A: inactive

Q: How did the cytotoxicity call turn out when `C[C@H]1CN([C@@H](C)CO)C(=O)c2cc(C#CC3(O)CCCC3)cnc2O[C@@H]1CN(C)S(=O)(=O)c1ccc(F)cc1` was run?
A: inactive

Q: Which cytotoxicity call does the source give for `COCCCOc1ccnc(CS(=O)c2nc3ccccc3[n-]2)c1C.[Na+]` (stereo unspecified) here?
A: inactive

Q: Which cytotoxicity call does the source give for `C[C@H](CO)N1C[C@H](C)[C@H](CN(C)Cc2ccc(C(=O)Nc3ccccc3N)cc2)Oc2ccc(NC(=O)Nc3cccc4ccccc34)cc2CC1=O` here?
A: active

Q: How did the cytotoxicity call turn out when `COc1ccc(S(=O)(=O)N(C)C[C@@H]2Oc3ccc(NC(=O)Nc4cccc5c4CCCC5)cc3CC(=O)N([C@@H](C)CO)C[C@@H]2C)cc1Cl` was run?
A: inactive

Q: `Cc1ccc(S(=O)(=O)N(C)C[C@@H]2OCCCC[C@H](C)Oc3ccc(NC(=O)Nc4ccccc4)cc3C(=O)N([C@@H](C)CO)C[C@H]2C)cc1` was tested. Which cytotoxicity call did it give?
A: inactive

Q: With `COc1ccc(S(=O)(=O)N(C)C[C@H]2OCCCC[C@@H](C)Oc3ccc(NS(=O)(=O)c4ccc(Cl)cc4)cc3C(=O)N([C@H](C)CO)C[C@H]2C)cc1` as the compound, how does the cytotoxicity call read?
A: active

Q: Which cytotoxicity call does the source give for `COC(=O)c1ccc(O)cc1` here?
A: inactive

Q: `C[C@@H]1CCCCO[C@H](CN(C)S(=O)(=O)c2ccc(F)cc2)[C@@H](C)CN([C@@H](C)CO)C(=O)c2cc(NC(=O)C3CCCCC3)ccc2O1` was tested. Which cytotoxicity call did it give?
A: inactive

Q: With `O=C(CCCCCNC(=O)OCc1ccc(CO[C@@H]2C[C@H](C3CCCCC3)C=C(C(=O)N3CCCCCCC3)O2)cc1)NO` as the compound, how does the cytotoxicity call read?
A: inactive

Q: With `C[C@H](CO)N1C[C@H](C)[C@H](CN(C)C(=O)Nc2ccccc2)OCCCC[C@H](C)Oc2ccc(NC(=O)c3ccccc3)cc2C1=O` as the compound, how does the cytotoxicity call read?
A: inactive

Q: For `C[C@H](N[C@@H](CCc1ccccc1)C(=O)O)C(=O)N1CCC[C@H]1C(=O)O`, which cytotoxicity call is on record?
A: inactive

Q: With `CNC[C@H]1Oc2ccc(NC(=O)Cn3cnnn3)cc2CC(=O)N([C@H](C)CO)C[C@@H]1C` as the compound, how does the cytotoxicity call read?
A: inactive

Q: With `COc1ccc(S(=O)(=O)N(C)C[C@H]2Oc3ccc(NS(=O)(=O)c4cccs4)cc3C(=O)N([C@@H](C)CO)C[C@@H]2C)cc1` as the compound, how does the cytotoxicity call read?
A: inactive

Q: For `C[C@@H]1CCCCO[C@H](CN(C)C(=O)Nc2cccc3ccccc23)[C@H](C)CN([C@@H](C)CO)C(=O)c2cc(NC(=O)Cc3ccccc3)ccc2O1`, which cytotoxicity call is on record?
A: inactive

Q: Which cytotoxicity call does the source give for `COc1ccc(C#Cc2ccc3c(c2)[C@H]2[C@H](CCN2C(=O)Nc2ccc(C(F)(F)F)cc2)[C@@H](CO)N3C)cc1` here?
A: inactive

Q: With `COc1ccc(CN(C)C[C@@H]2OCCCC[C@H](C)Oc3ccc(NC(=O)Nc4ccc5c(c4)OCO5)cc3C(=O)N([C@@H](C)CO)C[C@H]2C)cc1` as the compound, how does the cytotoxicity call read?
A: inactive

Q: With `COc1ccc([C@@H]([C@H](Cc2ccccc2)OC(C)=O)N2C[C@H](CC(=O)N(C)C)[C@@H]3C(=NO[C@H]3c3ccccc3)[C@@H]2Cc2ccccc2)cc1` as the compound, how does the cytotoxicity call read?
A: inactive

Q: How did the cytotoxicity call turn out when `C[C@@H]1CN([C@@H](C)CO)C(=O)c2cc(NC(=O)CCC(F)(F)F)ccc2O[C@@H](C)CCCCO[C@@H]1CN(C)Cc1ccc(C(=O)O)cc1` was run?
A: inactive

Q: `O=C(C[C@@H]1C[C@H]2c3cc(NC(=O)Cc4ccncc4)ccc3O[C@H]2[C@H](CO)O1)NCc1ccc2c(c1)OCO2` was tested. Which cytotoxicity call did it give?
A: inactive

Q: How did the cytotoxicity call turn out when `COc1ccc(NC(=O)Nc2ccc3c(c2)C(=O)N([C@H](C)CO)C[C@@H](C)[C@@H](CN(C)Cc2ccncc2)OCCCC[C@H](C)O3)cc1` was run?
A: inactive
